# From PubChem BioAssay AID743395 (Broad Institute, 2014)
# In all, about 1,200 compounds went through this assay and about 480 (40%) were called active. The set was probably picked from earlier hits. The list is a sample of the results. Entries with a potency or affinity are not part of this list. A number with no mark means an inactive call. The rule behind the calls is not given here.
# Experiment: viability loss in human hepatoma cells – cell-based, CellTiter-Glo luminescence, cherry-pick, set 2, cytotoxicity control, dose response (AID 743395);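 note: 0% = neutral control wells and -100% = positive control wells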
# Conditions: HepG2 viability, CellTiter-Glo ATP luminescence, 72 h; series mostly up to 26 µM; activity change, negative = cytotoxicity: at the top concentration
row,SMILES,"activity change, negative = cytotoxicity"
1,CN(CC(=O)Nc1ccc(Cl)c(C(F)(F)F)c1)C(=O)CCN1C(=O)C2CCCCC2C1=O (configuration not stated),-13.2%
2,CCOC(=O)c1nc(C)sc1-c1ccnn1S(=O)(=O)c1ccccc1C(F)(F)F,-0.592%
3,CC(=O)c1c(C)[nH]c(C(=O)OCC(=O)NCc2ccc(Cl)cc2)c1C,-21.3%
4,O=C1NCCc2c1[nH]c1ccc([N+](=O)[O-])cc21,-20.4%
5,O=C(CCNC(=O)c1ccco1)Nc1nc(-c2ccccc2)cs1,-11.4%
6,COc1cc(/C=C2\SC(=Nc3ccc(Cl)c(C(=O)O)c3)NC2=O)c(Br)c(Br)c1O,4.23%
7,COc1ccc2c(c1)/C(=C/c1cc(OC)c(OC)c(OC)c1)C(=O)N2,-24.9%
8,Cc1nn(C2CCS(=O)(=O)C2)c2nc(C3CC3)cc(C(=O)Nc3cccc(C#N)c3)c12 (configuration not stated),-19.7%
9,COc1ccc(C#Cc2ccc3c(c2)O[C@H](CN(C)C(=O)Nc2cccc(OC)c2)[C@H](C)CN([C@H](C)CO)S3(=O)=O)cc1,-1.04% [at 23.5 µM]
10,COc1ccc(NC(=O)C(=O)c2cn(CC(=O)N3CCCC3)c3ccccc23)cc1OC,-33.5%
11,COc1ccc(CNCC(=O)Nc2ccccc2-n2cccc2)cc1,-13.8%
12,CCCCNC(=O)c1onc(CSc2ccccc2C)c1C(=O)O,-8.72%
13,COc1cccc(C2=CC(c3ccccc3)n3nnnc3N2)c1 (configuration not stated),-18.3%
14,CCOc1cc(N2CCOCC2)c(OCC)cc1NC(=O)CN1C(=O)NC2(CCCCC2)C1=O,-3.62%
15,COCCCN=C1NN=C(c2cc(C)n(Cc3ccccc3Cl)c2C)CS1,-14.4%
16,C[C@H]1CNC(=O)c2c(C(=O)Nc3ccc(CNC(=O)OC(C)(C)C)cc3)ncn21,-3.46%
17,CC(=O)N(C)C[C@@H]1Oc2cc(C#Cc3ccc(F)cc3)ccc2S(=O)(=O)N([C@H](C)CO)C[C@@H]1C,-8.91%
18,C[C@H](CO)N1C[C@H](C)[C@@H](CN(C)C(=O)NC2CCCCC2)Oc2cc(C#Cc3ccc(F)cc3)ccc2S1(=O)=O,15.3%
19,C[C@@H]1CN([C@H](C)CO)S(=O)(=O)c2ccc(C#Cc3cccc(F)c3)cc2O[C@@H]1CN(C)C(=O)NC1CCCCC1,-27.1%
20,C[C@H](CO)N1C[C@H](C)[C@H](CN(C)C(=O)NC2CCCC2)Oc2cc(C#Cc3ccc(F)cc3)ccc2S1(=O)=O,-13.8%
21,C[C@H](CO)N1C[C@H](C)[C@H](CN(C)C(=O)NC2CCCCC2)Oc2cc(C#Cc3ccc(F)cc3)ccc2S1(=O)=O,-7.21%
22,C[C@H]1CN([C@@H](C)CO)S(=O)(=O)c2ccc(C#Cc3cccc(F)c3)cc2O[C@H]1CN(C)C(=O)NC1CCCCC1,-26.2%
23,Cc1cccc2c(N=Nc3ccc(S(=O)(=O)Nc4ccc(Cl)cc4)cc3[N+](=O)[O-])c(O)[nH]c12,1.24%

row,SMILES,"activity change, negative = cytotoxicity"
1,Cc1ccc(-c2nc(CSCC(=O)Nc3cc(C)on3)c(C)o2)cc1,-3.4%
2,COc1ccc(C#Cc2ccc3c(c2)O[C@@H](CN(C)C(=O)Nc2cccc(OC)c2)[C@H](C)CN([C@H](C)CO)S3(=O)=O)cc1,-6.6%
3,CO[C@@H]1CN(C)C(=O)c2cc(NC(=O)Nc3c(C)noc3C)ccc2OC[C@@H](C)N(C)C[C@@H]1C,4.2%
4,Cc1cccc(OCCNC(=O)c2ccc(Cl)c(S(=O)(=O)NCc3cccnc3)c2)c1,-31.4%
5,Cc1ccc(S(=O)(=O)NCc2ccccc2)cc1C(=O)N1CC(C)CC(C)C1 (configuration not stated),-7.82%
6,N=c1sccn1CC(=O)Nc1ccc(S(N)(=O)=O)cc1,-16.8%
7,COC(=O)C[C@@H]1CC[C@@H]2[C@H](COc3ccc(NC(=O)c4ccc(C(F)(F)F)cc4)cc3C(=O)N2C)O1,-19.6%
8,NS(=O)(=O)c1ccc(CNc2ccc3ccccc3n2)cc1,1.62%
9,O=C(CN(Cc1ccccc1)S(=O)(=O)c1ccc(F)cc1)NCc1cccnc1,-16.4%
10,COC(=O)c1ccsc1NC(=O)c1ccccc1,-17.6%
11,CCN(C(=O)COC(=O)c1cc(-c2ccccc2)nc2c1c(C)nn2-c1ccc(C)cc1)C1CCS(=O)(=O)C1 (configuration not stated),-8.63%
12,CC(C)c1ccc(CN2CCN(S(=O)(=O)c3ccc(Cl)s3)CC2)cc1,-4.24%
13,Cc1cc(C)cc(C(=O)NCC(=O)OCc2cc([N+](=O)[O-])cc3c2OCOC3)c1,17%
14,CCN(CC)C(=S)SSC(=S)N(CC)CC,-4.43%
15,Cc1cc2c(cc(C(=O)OC(C)C(=O)NCc3ccc(F)cc3)n2C)o1 (configuration not stated),-0.125%
16,CCN(CC)CCn1c2c(c(SCC(=O)Nc3ccc(F)c(F)c3)nc1=O)CCC2,-13%
17,COc1cc(C(=O)OCCc2cc3ccccc3c(=O)o2)cc(OC)c1OC,-16.8%
18,O=C1c2ccccc2C(=O)N1Cc1cnc(N2CCN(c3ccccc3)CC2)s1,-32%
19,CCOC(=O)c1cnc(COc2ccc(OC)cc2)[nH]c1=O,-2%
20,S=C(NCCc1ccccc1)Nc1nccs1,-14.8%
21,COc1ccc(NS(=O)(=O)c2cc(NC(=O)Cc3c(F)cccc3Cl)ccc2OC)cc1,-10.6%
22,CC1CN(S(=O)(=O)c2ccc(C(=O)N3CCc4ccccc43)cc2)CC(C)O1 (configuration not stated),5.35%
23,O=S(=O)(c1ccc(Br)cc1)N1CCCc2ccccc21,4.64%

row,SMILES,"activity change, negative = cytotoxicity"
1,C[C@H](CO)N1C[C@H](C)[C@H](CN(C)C(=O)c2ccc3c(c2)OCO3)Oc2cc(C#Cc3ccccc3F)ccc2S1(=O)=O,62.9%
2,COc1ccc(C)cc1NC(=O)C(OC(=O)c1ccc(Cl)c(S(=O)(=O)N(C)c2ccccc2)c1)c1ccccc1 (configuration not stated),6.28%
3,O=c1c(O)c(-c2cccs2)oc2ccc(Cl)cc12,-32.4%
4,CC(C)Oc1ccc(S(=O)(=O)N2CCOCC2)cc1NC(=O)CCCSc1ccccc1,7.1%
5,O=C(NCCCN1CCCC1=O)c1cc(S(=O)(=O)N2CCOCC2)c(Cl)cc1Cl,1.04%
6,c1ccc2c(c1)N1CCCN=C1N2CCN1CCCCC1,-12.9%
7,COc1ccc(NC(=O)N(C)C[C@@H]2Oc3cc(C#CCC(C)C)ccc3S(=O)(=O)N([C@H](C)CO)C[C@@H]2C)cc1,7.43%
8,O=C(NCC(c1cccs1)N1CCOCC1)c1ccc(OCc2ccccc2)cc1 (configuration not stated),12.2%
9,Cc1ccc(S(=O)(=O)N2CCOCC2)cc1NC(=O)CSc1nnc(COc2ccccc2F)n1N,-0.298%
10,CCOC(=O)[C@H](CCc1ccccc1)N[C@@H](C)C(=O)N1[C@H](C(=O)O)C[C@@H]2CCC[C@@H]21,-17.6%
11,CCOc1ccc(NS(=O)(=O)c2cc(NC(=O)CCNC(=O)c3ccco3)ccc2OC)cc1,-23.6%
12,CC(=O)OCC(=O)NCCCOc1cccc(CN2CCCCC2)c1,-9.23%
13,Cc1c(C)c2c(OCC(=O)N3CCC(O)CC3)cc3c(c2oc1=O)CCC(C)(C)O3,-0.002%
14,CCOc1ccc(C(=O)N[C@H](C(=O)Nc2cccc(S(=O)(=O)N3CCCCC3)c2)C(C)C)cc1,34.1%
15,CN(Cc1cccs1)C(=O)c1cccc(S(=O)(=O)N2CCCCCC2)c1,-15.8%
16,COC(CNC(=O)[C@H](Cc1ccccc1)N1Cc2ccccc2C1=O)OC,1.08%
17,CC(C(=O)O)N(C(=O)c1ccccc1)c1ccc(F)cc1 (configuration not stated),-6.57%
18,COc1ccc(NC(=O)C2CCCN2C(=O)Nc2cccc(F)c2)cc1 (configuration not stated),-4.96%
19,O=C(NCCC1CCCCN1S(=O)(=O)c1cccs1)C(=O)Nc1ccc(F)cc1F (configuration not stated),-11.5%
20,Cc1ccc(OCC(=O)Nc2ccc(CN3CCCCC3)cc2)c(C)c1,-4.73%
21,N#CC(C#N)=C1C=C2C=C(N3CCOCC3)CCC2CC1 (configuration not stated),-4.57%
22,CCN(CC)C1=CC2=CC(=C(C#N)C#N)CCC2CC1 (configuration not stated),2.84%
23,CC12CCC3c4ccc(O)cc4CCC3C1CCC2=O (configuration not stated),-5.95%

row,SMILES,"activity change, negative = cytotoxicity"
1,C#C[C@]1(O)CC[C@H]2[C@@H]3CCc4cc(OC)ccc4[C@H]3CC[C@@]21C,-1.22%
2,COc1cccc(C#Cc2ccc3c(c2)O[C@@H](CN(C)C(=O)c2ccccn2)[C@H](C)CN([C@@H](C)CO)S3(=O)=O)c1,11.2%
3,O=C(O)COC(=O)Cc1ccccc1Nc1c(Cl)cccc1Cl,-6.65%
4,Cc1ccc(C(=O)Nc2cccc(C(F)(F)F)c2)cc1Nc1cnccn1,2.75%
5,CC(=O)c1cc(NC(=O)c2cccc(C(F)(F)F)c2)c(=O)oc1C,1.46%
6,COCCNc1nc(Nc2ccc(C)cc2C)c2sccc2n1,-3.94%
7,Cn1cccc1C(=O)OCC(=O)NCc1ccc2c(c1)OCO2,-11.8%
8,CC(=O)NS(=O)(=O)c1ccc(NC(=O)CSc2ccc(Cl)cc2)cc1,-2%
9,CC(C)(C)C(=O)Nc1ccc(S(=O)(=O)NC2=NCCCCC2)cc1,-0.044%
10,Cc1ccc(S(=O)(=O)Nc2cc(C)cc(CCNC=O)c2C)cc1,4.38%
11,Cc1cc(O)cc2c1C1CCC3(C)C(=O)CCC3C1C=C2 (configuration not stated),8.57%
12,COc1ccc(-c2oc3ccc(-c4cc(OC)c(OC)c(OC)c4)cc3c2C#Cc2ccccn2)cc1,-5.9%
13,COc1ccc(CCn2c(NN=C(C)C)nc3c2c(=O)[nH]c(=O)n3C)cc1,-1.37%
14,CCCCNC(=O)CSc1nc2ccc(C)cc2[nH]1,4.44%
15,COC(=O)c1ccc(C(=O)NC2CCCc3c2cnn3-c2cc(F)cc(F)c2)nc1 (configuration not stated),-22.1%
16,COC(=O)C1=CN(c2ccc3c(c2)OCO3)C(N)=C(C#N)C1c1cccc(F)c1 (configuration not stated),-9.02%
17,COc1cccc(NC(=O)c2cnc(SCC(=O)NCc3ccc4c(c3)OCO4)n(C)c2=O)c1,-13.8%
18,C/C=C/c1ccc([C@@H]2[C@H](CO)N3CCCCN(S(=O)(=O)c4ccccc4)C[C@@H]23)cc1,9.51%
19,O=C(Nc1ccc(F)cc1)N1CCCCN2[C@H](C1)[C@H](c1ccc(-c3cccc(F)c3)cc1)[C@@H]2CO,-14.1%
20,O=C(Nc1ccccc1)N1C[C@H]2[C@@H](c3ccccc31)[C@H](CO)N2C(=O)c1ccccn1,-1.86%
21,OC[C@@H]1[C@@H](c2ccc(C#CC3(O)CCCC3)cc2)[C@H]2CN(Cc3ccccc3F)CCCCN12,-24.4%
22,CCOc1ccc(NC(=O)CN(c2ccc([N+](=O)[O-])cc2)S(=O)(=O)c2ccccc2)cc1,-26%
23,Cc1ccc(NC(=O)Cc2nc(-c3c[nH]c(C(=O)N4CCCC4)c3)cs2)c(C)c1,-12.1%
